In ChEMBL document CHEMBL3988442, “University of Dundee, Small-Polar-MMV Screening Library” (2021):
Among all 48,000 compounds or so, about 13,000 (27%) showed an effect of 50% or more. This is one part of the list.

test system: Wolbachia pipientis; test: Anti-Wolbachia Cell-Based Screen; type: functional; design: scale not given: in the data most compounds retested in dose-response had high values; conditions: 5 µM

`CCC(C(=O)NC1CCN(S(C)(=O)=O)CC1)n1cccn1` (configuration not stated) was tested. Which “Percent Effect” value did it give?
Its value is -1.013%.

Which “Percent Effect” value does the source give for `CNC(=O)C(c1cccc(Cl)c1)C(C)C` (configuration not stated) here?
The value was -9.115%.

How did the “Percent Effect” value turn out when `CC(O)CN1CCN(Cc2cccc(C(=O)N(C)C)c2)CC1` (configuration not stated) was run?
Its value is -11.87%.

`NC(=O)CN(CC(=O)NCCc1c(F)cccc1F)C1CCCC1` was tested. Which “Percent Effect” value did it give?
The value was 11.15%.

How did the “Percent Effect” value turn out when `CN1CCCC(Cc2ccnc3ccncc23)CC1` (configuration not stated) was run?
Its value is -6.52%.

Which “Percent Effect” value does the source give for `Cc1nc(C2CCCN2CCOCC2CC2)no1` (configuration not stated) here?
Its value is 95.01%.

With `CN(Cc1ncc(-c2ccccc2)o1)CC1CCCN1c1cccnn1` (configuration not stated) as the compound, how does the “Percent Effect” value read?
Its value is 1.26%.

Which “Percent Effect” value does the source give for `NC(=O)C1CCN(C(=O)c2ccccc2OCc2ccncc2)CC1` here?
The value was -0.6716%.

With `CCc1nc(CN2CCCC(NCc3cc(C)no3)C2)no1` (configuration not stated) as the compound, how does the “Percent Effect” value read?
Its value is 2.816%.

`CCN1CCN(c2ccc(C(=O)NCc3cc(C)no3)cc2F)CC1` was tested. Which “Percent Effect” value did it give?
The value was -18.85%.

Which “Percent Effect” value does the source give for `CC(C)Cc1nc(CS(C)(=O)=O)n(-c2ccccn2)n1` here?
Its value is -36.43%.

`O=C1CC2(CCSC2)C(=O)N1Cc1ncc(-c2ccccc2)o1` (configuration not stated) was tested. Which “Percent Effect” value did it give?
The value was -14.26%.

For `COC(C)c1noc(CN(C)c2ncccn2)n1` (configuration not stated), which “Percent Effect” value is on record?
Its value is -22.13%.

How did the “Percent Effect” value turn out when `CCOc1ccc(Cl)c(C(=O)N2CCN(C(=O)OC)CC2)n1` was run?
The value was 106.5%.

`CN(C)C(=O)CO[C@@H]1CC[C@H]2[C@H]1OCCN2C(=O)C1CCOCC1` was tested. Which “Percent Effect” value did it give?
The value was 4.998%.

How did the “Percent Effect” value turn out when `O=C(CCc1n[nH]c2c1CCCC2)N1C[C@@H]2CC[C@H](C1)N(CC1CC1)C2` was run?
The value was 3.665%.

`Cc1cccc(-c2nc(C)nn2CC(=O)NC2CCCC2)c1` was tested. Which “Percent Effect” value did it give?
Its value is 6.583%.

With `O=C(Cn1cccn1)N1CCC(c2nnc(C(F)(F)F)o2)CC1` as the compound, how does the “Percent Effect” value read?
The value was 121.4%.

Which “Percent Effect” value does the source give for `O=C(NC1CC1)N1Cc2[nH]nc(COc3cccnc3)c2C1.O=C(O)C(F)(F)F` here?
Its value is -0.5105%.

For `C1CC(CN2CCOCC3(CCN(C4CCOCC4)C3)C2)CCO1` (configuration not stated), which “Percent Effect” value is on record?
The value was -8.937%.

With `O=C(COCC1CC1)Nc1cc(S(=O)(=O)NC2CC2)ccc1F` as the compound, how does the “Percent Effect” value read?
Its value is 1.35%.

For `CC(=O)N1CCCC1c1cc(N2CCN(CC3CC3)CC2)cc(C)n1` (configuration not stated), which “Percent Effect” value is on record?
The value was 101%.

Which “Percent Effect” value does the source give for `CS(=O)(=O)NCC(=O)NC1(c2ccc(Cl)c(Cl)c2)CC1` here?
Its value is -6.64%.

With `Cc1ccc2c(c1)C1(CC2)CCN(CC(=O)O)CC1.O=C(O)C(F)(F)F` as the compound, how does the “Percent Effect” value read?
Its value is -2.152%.

How did the “Percent Effect” value turn out when `CCC(=O)N1CCC(c2cncc(Oc3cccnc3)n2)CC1` was run?
Its value is 118.9%.

How did the “Percent Effect” value turn out when `N#Cc1ccc(C(=O)N2C[C@H](OCc3cccnc3)[C@H]3COC[C@H]32)cc1` was run?
Its value is 101.1%.

`Cc1ccc(N2CCCC(N(C)Cc3noc(C4CC4)n3)C2)nn1` (configuration not stated) was tested. Which “Percent Effect” value did it give?
The value was -34.27%.

For `COCC1CN(C(=O)COc2ccccc2C)Cc2ncn(C)c21.O=C(O)C(F)(F)F` (configuration not stated), which “Percent Effect” value is on record?
Its value is -9.212%.

Which “Percent Effect” value does the source give for `Cc1cc(=O)n(CCNS(=O)(=O)c2ccc(F)c(Cl)c2)cn1` here?
Its value is 79.22%.

With `O=C(c1ncccn1)N1C[C@@H]2COC[C@]2(COCc2cccnc2)C1` as the compound, how does the “Percent Effect” value read?
Its value is 11.05%.

`CN1[C@H](CN2CCCC2)C[C@@H]2CN(C(=O)c3ccsc3)CC[C@@H]21` was tested. Which “Percent Effect” value did it give?
The value was 81.43%.

For `CN(Cc1nnnn1C1CC1)c1cccc2ccccc12`, which “Percent Effect” value is on record?
Its value is -12.9%.

`Cc1ccc(C(=O)N2CCCC(C(=O)N3CCCCC3)C2)c(O)c1` (configuration not stated) was tested. Which “Percent Effect” value did it give?
The value was -5.568%.

With `CC(C)N1CCC(Cc2cc(-c3ccccc3C(=O)O)ncn2)CC1` as the compound, how does the “Percent Effect” value read?
Its value is -18.63%.

`CC(C)c1nnc2n1CCN(C(=O)c1cn(-c3ccccc3)nn1)C2` was tested. Which “Percent Effect” value did it give?
Its value is 113.1%.

Which “Percent Effect” value does the source give for `CCN(C(=O)CN1CCC(c2ccccc2)C1)C1CC1` (configuration not stated) here?
Its value is 4.674%.

`Cc1ccc(N2CCCN(C(=O)CCC3CCCO3)CC2)nn1` (configuration not stated) was tested. Which “Percent Effect” value did it give?
Its value is 87.48%.

`Cn1cnc2c1C(COCC1CCOCC1)CN(Cc1ccccn1)C2.O=C(O)C(F)(F)F.O=C(O)C(F)(F)F.O=C(O)C(F)(F)F` (configuration not stated) was tested. Which “Percent Effect” value did it give?
Its value is -22.25%.

For `CC1=C(C#N)C(=O)NC(=O)/C1=C\c1c(C)nn(-c2ccc(Cl)cc2)c1O`, which “Percent Effect” value is on record?
The value was 109.3%.

Which “Percent Effect” value does the source give for `CSc1ccc(OC(C)C(=O)Nc2cc(C)n[nH]2)cc1` (configuration not stated) here?
Its value is -10.9%.

With `COc1ccc(CNC(c2cccc(F)c2)c2cnn(C)c2)cc1` (configuration not stated) as the compound, how does the “Percent Effect” value read?
The value was 4.131%.

For `Cc1ccsc1S(=O)(=O)N1CCc2c(c(C(=O)O)nn2CC2CC2)C1`, which “Percent Effect” value is on record?
The value was -2.186%.

With `CC(CNC(=O)N1CCN(c2ncccn2)CC1)Cc1cccs1` (configuration not stated) as the compound, how does the “Percent Effect” value read?
The value was -35.53%.

Which “Percent Effect” value does the source give for `CCOCCn1nc(C)cc1C(=O)N1CCCC[C@H](N(C)C)C1` here?
The value was -3.082%.

Which “Percent Effect” value does the source give for `Cc1ncc(-c2ccnc(N3CCCCC3)n2)c(=O)[nH]1` here?
The value was 2.763%.

How did the “Percent Effect” value turn out when `Cc1ccc(-c2nnc(CN3CCCC(O)(CO)CC3)o2)n1C` (configuration not stated) was run?
The value was -4.067%.

Which “Percent Effect” value does the source give for `O=C(O)C(F)(F)F.O=C([C@H]1C[C@H]2OCC[C@H]2N(CC2CCOCC2)C1)N1CCCC1` here?
Its value is 10.32%.
